# Assay results reported in the antibiotic and cytotoxicity screens of Wong et al. (2023).
# Screen size: about 39,000 compounds; about 1,500 (3.8%) were called active. Only a selection was taken, and actives are over-represented in it overall.
# Test system: HSkMC (human skeletal muscle cells)
# Assay: cytotoxicity call (relative viability < 0.9)
# Settings: 10 µM
row,SMILES,cytotoxicity call
1,CC(CCC(=O)O)C1CCC2C3C(O)CC4CC(O)CCC4(C)C3CC(O)C12C (stereo not drawn),inactive
2,COCC(=O)Nc1ccc2c(c1)OC[C@H](C)N(Cc1cccc(F)c1)C[C@H](C)[C@@H](OC)CN(C)C2=O,inactive
3,Cc1ccc(S(=O)(=O)Nc2ccc3c(c2)CC(=O)N([C@H](C)CO)C[C@H](C)[C@H](CN(C)C(=O)Nc2cccc4ccccc24)O3)cc1,inactive
4,COc1ccc(NC(=O)N(C)C[C@H]2OCCCC[C@@H](C)Oc3ccc(NC(=O)Nc4ccc(C(F)(F)F)cc4)cc3C(=O)N([C@@H](C)CO)C[C@H]2C)cc1,inactive
5,CCc1c(C)c2cc3c(-c4ccccc4)coc3cc2oc1=O,inactive
6,C[C@H]1CN([C@@H](C)CO)C(=O)Cc2cc(NC(=O)Nc3ccc(C(F)(F)F)cc3)ccc2O[C@@H]1CN(C)Cc1ccncc1,inactive
7,C[C@@H]1CN([C@@H](C)CO)C(=O)Cc2cc(NC(=O)Nc3ccccc3)ccc2O[C@@H]1CN(C)Cc1ccc(Cl)c(Cl)c1,active
8,C[C@@H]1CN([C@H](C)CO)C(=O)c2cc(NC(=O)Nc3ccc(C(F)(F)F)cc3)ccc2O[C@@H](C)CCCCO[C@@H]1CN(C)Cc1ccccc1,active
9,O=C1OCCN/C1=C/C(=O)c1ccccc1,inactive
10,CC(C)C(N)C(=O)O (stereo not drawn),inactive
11,C=CCOC(=O)[C@H]1[C@@H]2C(=O)O[C@@H](c3ccccc3)[C@@H](c3ccccc3)N2[C@@H](c2ccc(OCCOC(=O)[C@H]3C[C@H]4C(=O)N[C@@H](Cc5ccccc5)C(=O)N4[C@H]3c3cccc(OCCO)c3)cc2)[C@]12C(=O)Nc1ccccc12,inactive
12,C[C@@H]1CCCCO[C@@H](CN(C)S(=O)(=O)c2ccc(F)cc2)[C@@H](C)CN([C@@H](C)CO)C(=O)c2cc(NC(=O)NC3CCCCC3)ccc2O1,inactive
13,COc1ccc(NC(=O)Nc2ccc3c(c2)C(=O)N([C@H](C)CO)C[C@H](C)[C@@H](CN(C)Cc2ccc(Oc4ccccc4)cc2)O3)cc1,inactive
14,C=CCC[C@H](Cc1ccc(F)cc1)C(=O)O[C@@H](CNC(=O)[C@@H](CC=C)CC(=O)N(CCO)Cc1ccccc1)c1ccccc1,active
15,C[C@@H]1CN([C@H](C)CO)C(=O)c2cc(NC(=O)CCCN(C)C)ccc2O[C@H]1CN(C)S(=O)(=O)c1cn(C)cn1,inactive
16,COc1ccc(S(=O)(=O)Nc2cccc3c2O[C@@H](CN(C)Cc2ccc(-c4ccccc4)cc2)[C@H](C)CN([C@@H](C)CO)C3=O)cc1,inactive
17,C[C@@H]1CCCCO[C@H](CN(C)C(=O)Cc2ccccc2)[C@@H](C)CN([C@@H](C)CO)C(=O)c2cc(NS(=O)(=O)c3ccc(F)cc3)ccc2O1,inactive
18,Cc1noc(C)c1S(=O)(=O)Nc1ccc2c(c1)CC(=O)N([C@@H](C)CO)C[C@@H](C)[C@@H](CN(C)Cc1ccccc1)O2,inactive
19,C[C@@H]1CN([C@H](C)CO)C(=O)c2cccc(NC(=O)Nc3ccc(F)cc3)c2O[C@H]1CN(C)C(=O)Nc1cccc2ccccc12,inactive
20,Cc1noc(C)c1NC(=O)N(C)C[C@@H]1Oc2ccc(NC(=O)C3CC3)cc2C(=O)N([C@H](C)CO)C[C@H]1C,inactive
21,C[C@H](CO)N1C[C@H](C)[C@H](CN(C)C(=O)Nc2ccccc2)OCc2ccccc2-c2c(n(C)c3ccccc23)C1=O,inactive
22,C[C@@H]1CN([C@H](C)CO)C(=O)c2cccc(NC(=O)CCCCCC(=O)Nc3ccccc3N)c2O[C@H]1CN(C)C(=O)Nc1ccccc1,inactive
23,C[C@H]1CN([C@@H](C)CO)C(=O)c2cccc(NC(=O)Nc3ccc(C(F)(F)F)cc3)c2O[C@@H]1CN(C)Cc1ccccc1,active
24,C[C@@H]1CCCCO[C@H](CN(C)C(=O)Nc2cccc3ccccc23)[C@@H](C)CN([C@H](C)CO)C(=O)c2cc(NC(=O)NC3CCCCC3)ccc2O1,inactive
25,C[C@@H]1CN([C@@H](C)CO)C(=O)Cc2cc(NS(=O)(=O)c3ccc(Cl)cc3)ccc2O[C@@H]1CN(C)Cc1ccc(-c2ccccc2)cc1,inactive
26,Cc1cc(=O)oc2cc(O[C@H]3O[C@@H](CO)[C@@H](O)[C@@H](O)[C@@H]3O)ccc12,inactive
